# RE007 growth inh – less growth of the S. pombe RE007 Vpr strain. hit rate 0.21% among 360,000. Potency, µM (highest dose often 92.2 µM), for inactives: at the top dose activity change, negative = less growth, most hits filed as inhibitors. S. pombe RE007 Vpr strain, BacTiter-Glo ATP luminescence, 24 h. AID 651644; active = well fitted falling curve with a large enough effect; inconclusive = small, poorly fitted or top-dose-only effect; inactive = no such curve, though single readings can be large or run the other way; note: nearly all actives have a fitted effect of over 50% in size
#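 Fission yeast RE007 carrying one integrated HIV-1 vpr copy, seeded at OD 0.01 in PMG+AL medium with 23 nL pinned compound. Grown 24 h at 30 degrees; viability read by BacTiter-Glo luminescence after 5 min.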
# Lassa entry inh – blocks Lassa virus binding to or entry into cells. Lassa virus pseudotype entry inhibition, cell reporter. Potency, µM (top dose mostly 37.9 µM), inactives show top-dose activity change, negative = inhibition, most hits filed as inhibitors. hit rate 1.2% among 300,000. AID 540256; calls by dose curve; tested in HEK293 cells; note: nearly all actives have a fitted effect of over 50% in size
# FMDV inh – antivirals against foot and mouth disease virus | FMDV antiviral cell-based qHTS | Potency, µM (series often up to 57.9 µM), for the others: at the top dose activity change, negative = inhibition, hits mostly inhibitors | hit rate 1.2% among 410,000 | AID 1159524; calls by dose curve; tested in HEK293T cells; note: read-out not given here; nearly all actives have a fitted effect of over 45% in size
# HCV inh – blocks hepatitis C virus; hit rate 3.4% among 340,000; Potency, µM (series often up to 41.8 µM), for inactives: at the top dose activity change, negative = inhibition, most hits filed as inhibitors; Huh7.5.1 HCVcc-Cre infection, luciferase reporter, 44 h
#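 After 44 h co-culture of compound, cells and HCVcc-Cre (~0.5 moi), substrate is added for 15 min at room temperature and luciferase measured over 15 sec. Cells were seeded at 1,000/well and pre-cultured 4 h.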
# Sm TGR inh – S. mansoni TGR enzyme inhibition | Q962Y6 | purified TGR, DTNB reduction, TNB absorbance 405 nm | Potency, µM (top dose mostly 114 µM), without a hit: top-dose activity change, negative = inhibition, actives largely listed as inhibitors | hit rate 3% among 360,000; note: nearly all actives have a fitted effect of over 60% in size
#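 Kinetic colorimetric format: TGR-catalysed, NADPH-driven DTNB reduction monitored via TNB absorbance. Enzyme dispensed at 20 nM; compound exposure 15 min at room temperature before reaction start.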
# MARV entry inh – inhibitors of Marburg virus binding or cell entry; hit rate 1.8% among 300,000; Marburg virus pseudotyped entry inhibition, cell reporter; Potency, µM (titrated, usually from 37.8 µM), for the others: at the highest dose activity change, negative = inhibition, actives largely listed as inhibitors; calls by dose curve; tested in HEK293 cells
# * marks the source's active call; other numbers are inactive results; u = inconclusive; x = no result given; ! = not active in a repeat; [ ] = dose if it differs, or a comment. An excerpt weighted towards active compounds, which were near 7.2% of everything screened. Unless noted, calls come from the whole dose curve; as a rule, active = well fitted curve in the direction sought with a large enough effect; inconclusive = small, poorly fitted or top-dose-only effect, or another doubt; inactive = no such curve, though single readings can be large; an effect the other way counts as inactive or inconclusive. % is set by controls: 0 for no effect and ±100 for the full control effect; potency is the fitted concentration of half-maximal effect.
SMILES,RE007 growth inh,Lassa entry inh,FMDV inh,HCV inh,Sm TGR inh,MARV entry inh
COc1cccc(-n2c(SC)nnc2C2CCN(Cc3nc4ccccc4s3)CC2)c1,x,x,-12.6%,x,x,x
O=C(NNc1ccc(O)cc1)c1ccc(Br)cc1,-16.4%,x,5.2%,2.7%,22.4µM*,x
CCNC(=S)NNC(=O)c1cc(-c2ccc(OC)cc2)nc2ccccc12,17.8µM*,3.26µM*,11.2µM*,14.5%,3.9%,0.651µM*
Cc1cccc(NCC(=O)N/N=C\c2cccc(Oc3ccccc3)c2)c1,-9.6%,u,u,-19.9%,-1.8%,u
CC(=O)N(C)c1ccc(NC(=S)NC(=O)/C=C/c2ccco2)cc1,10.0%,x,17.5%,10.7%,28.2µM*,x
COc1ccccc1N1CCN(S(=O)(=O)CCNC(=O)C(c2ccccc2)c2ccccc2)CC1,x,-29.5%[46.1 µM],-22.4%,x,2.6%,x
COc1ccc(-c2csc3ncnc(N4CCN(c5ccccc5[N+](=O)[O-])CC4)c23)cc1,-3.6%,u,u,15.8µM*,0.2%,u
COC(=O)c1nc(NC(=O)c2ccc(Br)cc2)n[nH]1,9.8%,-0.4%,-11.3%,15.2%,u,26.3%
CCOC(=O)c1c(CSc2ccc(C)cc2)oc2ccc(O)cc12,u,u,22.4µM*,14.0%,-4.7%,-0.1%
O=Cc1cccc(OC(=O)/C=C/c2ccco2)c1,u,x,0.0%,12.1%,28.2µM*,x
COc1ccc2c(C)cc(SCC(=O)Nc3cc(C(N)=O)cc(C(N)=O)c3)nc2c1,-11.2%,-12.8%,-17.1%,3.98µM*,9.3%,u
COc1ccc(C)cc1NC(=O)Nc1ccccc1,-1.7%,0.7%,-16.9%,3.16µM*,-13.8%,0.0%
COc1cc(OC)c2c(C)c(CC(=O)NCCc3ccccc3OC)c(=O)oc2c1,x,9.1%[46.1 µM],4.0%,x,0.5%,-9.5%[46.1 µM]
O=C(NNc1c2ccccc2nc2ccccc12)C(O)c1ccccc1 (configuration not stated),12.1%,x,-8.7%,u,0.2%,x
COc1ccc(CCNc2ncnc3c2oc2ccccc23)cc1OC,-2.6%,u,x,3.16µM*,2.6%,u
Cc1cc([N+](=O)[O-])ccc1NCc1ccccc1,-19.9%,u,x,-16.4%,-17.1%,-25.1%
COc1ccc(NC(=O)COc2ccc(N(C)S(=O)(=O)c3ccc(C)cc3)cc2)cc1,-2.2%,-5.4%,u,u,0.2%,-12.7%
NC(Cc1c[nH]c2ccc(OCc3ccccc3)cc12)C(=O)O (configuration not stated),-13.5%,10.5%[46.1 µM],-4.7%,13.1%,11.2µM*,u
CCOC(=O)C1=C(COC(=O)/C=C/c2cccc(OC)c2)NC(=O)NC1C (configuration not stated),-19.0%,-21.3%,-13.3%,x,0.0%,-11.2%
Cc1ccccc1-c1nc(CN2CCC(C(=O)NCCC3=CCCCC3)CC2)c(C)o1,-1.5%[3.69 µM],u,-11.3%,6.31µM*,0.3%,u
Cc1ccccc1-c1nc(CN2CCC(C(=O)NCCc3ccccc3)CC2)c(C)o1,x,-23.1%[46.1 µM],-8.3%,x,-8.2%,20.5%[46.1 µM]
CCn1c(C)c(C)c2cc(C(=O)NCCN3CCCCCC3)ccc21,1.2%,x,-20.6%,12.6µM*,u,x
C[C@@H](C[N+](C)(C)C)OC(N)=O,x,x,x,x,x,16.7%
CC(=O)Nc1ccc(NC(=O)c2ccc(S(=O)(=O)N(C)c3ccccc3)cc2)cc1,4.3%,x,u,u,1.1%,x
C/C(=C\c1ccc(C)o1)C(=O)c1c(C)cc(C)[nH]c1=O,0.4%,x,-7.5%,11.9%,17.8µM*,x
Cc1cc(C)n(-c2nc(NCC(C)O)c3c4c(sc3n2)COC(C)(C)C4)n1 (configuration not stated),8.7%,0.2%,-0.7%,-12.6%,8.1%,u
O=c1[nH]nc(N=Nc2c(O)[nH]c3ccc(F)cc23)c(=O)[nH]1,8.9%,x,-24.1%,9.4%,x,x
COc1ccc(CCNC(=O)C2CCN(Cc3nc(-c4ccccc4C)oc3C)CC2)cc1OC,-14.0%,-7.3%,u,7.94µM*,-27.4%,u
O=c1[nH]c(=O)n(Cc2ccccc2)c(O)c1/C=C1\C=Nc2ccccc21,-13.7%,u,1.5%,-4.9%,u,-25.8%
CN1CCN(c2ccc(NC(=S)NC(=O)/C=C/c3ccco3)cc2)CC1,u,21.9%[46.1 µM],7.6%,-6.0%,50.1µM*,u
